One assay has as its system Staphylococcus aureus. Briefly: Antibacterial activity against Staphylococcus aureus MRSA ATCC 43300 (CO-ADD:GP_020); MIC in CAMBH media using NBS plates, by Resazurin F(560/590). The format is functional. The following applies: Concentration 20 uM, ASSAY_TEST Inhibition of Bacterial Growth, detection method Resazurin, Fluorescence (ex560/em590), MEDIA CAMHB, plate type 384well, CORNING #3640, time 18 hr.

In a further assay the test system is Acinetobacter baumannii. Briefly: Antibacterial activity against Acinetobacter baumannii ATCC 19606 (CO-ADD:GN_034); MIC in CAMBH media using NBS plates, by Resazurin F(560/590). The following applies: Concentration 20 uM, ASSAY_TEST Inhibition of Bacterial Growth, detection method Resazurin, Fluorescence (ex560/em590), MEDIA CAMHB, plate type 384well, CORNING #3640, time 18 hr. The assay is classed as functional. A general note: Resazurin is reduced to fluorescent resorufin, in cell work by metabolically active cells.

The test system of a further assay is Escherichia coli. Briefly: Antibacterial activity against Escherichia coli ATCC 25922 (CO-ADD:GN_001); MIC in CAMBH media using NBS plates, by Resazurin F(560/590). The format is functional. The following applies: Concentration 20 uM, ASSAY_TEST Inhibition of Bacterial Growth, detection method Resazurin, Fluorescence (ex560/em590), MEDIA CAMHB, plate type 384well, CORNING #3640, time 18 hr.

Another assay relates to Klebsiella pneumoniae. As to conditions: Concentration 20 uM; ASSAY_TEST Inhibition of Bacterial Growth; detection method Absorption (OD600); MEDIA CAMHB; plate type 384well; NBS; CORNING #3640; time 18 hr.
For another assay, the system named is Candida albicans. The following applies: 20 µM.
A further assay has as its system Cryptococcus neoformans. As to conditions: Concentration 20 uM; ASSAY_TEST Inhibition of Fungal Growth; detection method Resazurin; Absorption (OD600-OD570); plate type 384well; NBS; CORNING #3640.

For part of these data: Measured potencies and affinities stand elsewhere.

One may read the Inhibition as the relative decrease from the control value, in per cent. For the compound `COc1ccc(NC(=O)CC(C)=O)c(OC)c1`, the Inhibition in the assay on Staphylococcus aureus is 5.13%; in the assay on Acinetobacter baumannii, -8.6%; in the assay on Escherichia coli, 1.4%; in the assay with Klebsiella pneumoniae it was 22.3%; in the assay on Candida albicans, 0.23%; in the assay with Cryptococcus neoformans it was -3.01%.

Take `OCC1(CO)COC2(CCCC2)N1`: the Inhibition in the assay with Staphylococcus aureus was 5.01%; in the assay with Acinetobacter baumannii, 0.7%; with Escherichia coli it was 4.05%; in the assay on Klebsiella pneumoniae, 19.67%; in the assay on Candida albicans it was -1.93%; in the assay with Cryptococcus neoformans it was -8.24%.

In the case of `Cc1cc(O)c2c(C)ccc(C)c2n1`, the Inhibition in the assay on Staphylococcus aureus was 0.21%; with Acinetobacter baumannii it was 1.08%; in the assay on Escherichia coli, 3.82%; in the assay with Klebsiella pneumoniae, 5.25%; with Candida albicans it was 0.13%; in the assay with Cryptococcus neoformans it was -9.44%.

`COc1cccc(OCC(O)CN2CCN(c3ccc(Cl)cc3)CC2)c1` (stereo not given): the Inhibition in the assay with Staphylococcus aureus is 13.17%; with Acinetobacter baumannii, 4.14%; with Escherichia coli, 2.15%; in the assay on Klebsiella pneumoniae, 0.79%; in the assay on Candida albicans, 0.05%; in the assay on Cryptococcus neoformans it was -12.54%.

`CC(=O)c1c(O)c(C)c(O)c2c1OC1=CC(=O)/C(=C(/C)N)C(=O)C12C` (stereo not given): the Inhibition was -3.02% with Staphylococcus aureus; 6.34% with Acinetobacter baumannii; 8.14% in the assay with Escherichia coli; 14.26% in the assay with Klebsiella pneumoniae; 6.96% in the assay with Candida albicans; -10.35% in the assay on Cryptococcus neoformans.

As for `c1ccc(NCCSc2nc3ccccc3s2)cc1`, the Inhibition in the assay with Staphylococcus aureus was 32.95%; in the assay on Acinetobacter baumannii, -17.22%; in the assay with Escherichia coli, 10.16%; in the assay with Klebsiella pneumoniae it was 12.47%; in the assay with Candida albicans, 3.32%; in the assay with Cryptococcus neoformans it was 13.76%.

As for `Oc1c(Cl)cc(Cl)cc1C1Nc2ccccc2-n2cccc21` (stereo not given), the Inhibition was 8.71% with Staphylococcus aureus; 9.53% in the assay on Acinetobacter baumannii; -0.55% in the assay with Escherichia coli; 11.09% in the assay with Klebsiella pneumoniae; 1.7% with Candida albicans; -0.72% with Cryptococcus neoformans.

In the case of `CCSc1nc(C)c(C)c(O)n1`, the Inhibition was -7.95% in the assay with Staphylococcus aureus; -12.73% in the assay with Acinetobacter baumannii; 10.67% in the assay with Escherichia coli; 6.61% in the assay with Klebsiella pneumoniae; 2.45% in the assay on Candida albicans; -10.18% in the assay on Cryptococcus neoformans.

`O=C1OCC/C1=C\c1ccc2c(c1)OCO2`: the Inhibition is 9.07% in the assay on Staphylococcus aureus; -7.38% with Acinetobacter baumannii; 9.99% in the assay with Escherichia coli; 4.4% in the assay with Klebsiella pneumoniae; 3.83% in the assay on Candida albicans; 0.17% in the assay on Cryptococcus neoformans.

Regarding `CCCCNCC1CCCO1` (stereo not given), the Inhibition with Staphylococcus aureus was 9.4%; with Acinetobacter baumannii it was -3.42%; in the assay with Escherichia coli, 8.45%; in the assay on Klebsiella pneumoniae it was 9.23%; in the assay on Candida albicans it was -0.1%; in the assay on Cryptococcus neoformans it was -3.66%.

For `CCCCSc1cc(C)nc(N)n1`, the Inhibition in the assay on Staphylococcus aureus was 19.18%; in the assay with Acinetobacter baumannii it was -7.66%; with Escherichia coli, 11.54%; in the assay on Klebsiella pneumoniae, 4.75%; with Candida albicans it was 1.09%; in the assay with Cryptococcus neoformans, -5.9%.

Consider `COc1ccc(NC(=O)N2CCN(C(=O)Nc3ccc(OC)cc3)CC2)cc1`, for which the Inhibition is 0.79% with Staphylococcus aureus; 9.56% in the assay on Acinetobacter baumannii; -5.74% in the assay with Escherichia coli; 5.35% in the assay on Klebsiella pneumoniae; -1.52% in the assay with Candida albicans; 3.31% with Cryptococcus neoformans.

For `C1CCC(NC2=NCCO2)CC1`, the Inhibition in the assay with Staphylococcus aureus was -4.28%; in the assay on Acinetobacter baumannii, -18.87%; in the assay with Escherichia coli it was 9.63%; in the assay on Klebsiella pneumoniae it was 6.74%; in the assay on Candida albicans, -0.27%; with Cryptococcus neoformans, -10.7%.

For `Cc1cccc2c1c1ccc3c(c1n2C)C(=O)C=CC3=O`, the Inhibition was -3.83% in the assay with Staphylococcus aureus; -13.4% with Acinetobacter baumannii; 14.66% in the assay with Escherichia coli; 10.43% with Klebsiella pneumoniae; 16.9% with Candida albicans; 1.61% in the assay on Cryptococcus neoformans.

With `NC(=O)c1nnsc1-c1ccc(-c2snnc2C(N)=O)cc1`, the Inhibition in the assay on Staphylococcus aureus was 15.72%; in the assay with Acinetobacter baumannii, 9.25%; in the assay on Escherichia coli, 9.34%; in the assay on Klebsiella pneumoniae it was 2.92%; in the assay on Candida albicans, -1.56%; with Cryptococcus neoformans, -13.62%.

For `CCOC(=O)Nc1c2ccccc2nc2ccccc12`, the Inhibition in the assay on Staphylococcus aureus is 6.28%; with Acinetobacter baumannii, -11.12%; in the assay with Escherichia coli it was 4.72%; in the assay with Klebsiella pneumoniae, 16.5%; in the assay with Candida albicans, 2.36%; with Cryptococcus neoformans, -13.98%.

For `COc1ccccc1/C=C(\C#N)C(=O)O`, the Inhibition was 12.51% in the assay with Staphylococcus aureus; 1.75% in the assay with Acinetobacter baumannii; 5.31% in the assay with Escherichia coli; 6.46% in the assay on Klebsiella pneumoniae; 6.96% with Candida albicans; -7.1% in the assay with Cryptococcus neoformans.

Turning to `C=CCOCCN(CC)CC`, the Inhibition in the assay on Staphylococcus aureus was -2.28%; in the assay on Acinetobacter baumannii, -4.48%; in the assay on Escherichia coli it was -9.5%; in the assay with Klebsiella pneumoniae, 7.56%; with Candida albicans, 2.62%; in the assay with Cryptococcus neoformans it was 15.03%.

Turning to `CN(C)Cc1cc(C(F)(F)F)ccc1C(O)(c1ccccc1)c1ccccc1`, the Inhibition in the assay on Staphylococcus aureus is 9.65%; with Acinetobacter baumannii, 13.38%; in the assay on Escherichia coli, 9.52%; in the assay with Klebsiella pneumoniae it was 10.99%; with Candida albicans it was -1.43%; with Cryptococcus neoformans, -9.44%.

As for `O=C1OCC/C1=C\OCCCO/C=C1\CCOC1=O`, the Inhibition in the assay with Staphylococcus aureus was -12.85%; in the assay on Acinetobacter baumannii, -4.57%; in the assay on Escherichia coli, -5.06%; with Klebsiella pneumoniae, 8.79%; with Candida albicans it was -0.38%; in the assay on Cryptococcus neoformans it was -11.43%.

Turning to `CN1N=C(N)c2cn(C3OC(COP(=O)(O)O)C(O)C3O)c3ncnc1c23` (stereo not given), the Inhibition in the assay on Staphylococcus aureus was 8.75%; in the assay with Acinetobacter baumannii it was 8.14%; with Escherichia coli, -1.62%; with Klebsiella pneumoniae, 4.46%; in the assay on Candida albicans, -1.48%; in the assay with Cryptococcus neoformans it was -0.7%.

With `CN(C)c1ccc(/C=C(\C#N)C(=O)c2ccccc2)cc1`, the Inhibition in the assay with Staphylococcus aureus is 3.86%; with Acinetobacter baumannii, -12.37%; in the assay with Escherichia coli, 8.74%; with Klebsiella pneumoniae, 11.84%; in the assay with Candida albicans, 4.91%; in the assay on Cryptococcus neoformans, -12.58%.

Consider `COc1ccccc1NC(=O)c1cc2ccccc2cc1O`, for which the Inhibition in the assay with Staphylococcus aureus was 12.35%; in the assay on Acinetobacter baumannii, 5.68%; in the assay on Escherichia coli, 6.98%; in the assay on Klebsiella pneumoniae it was 12.44%; in the assay on Candida albicans, -0.94%; in the assay with Cryptococcus neoformans, -6.93%.

For the compound `Nc1ccc2c(c1)Cc1cc(Cl)c(Cl)cc1-2`, the Inhibition in the assay with Staphylococcus aureus was 12.19%; in the assay on Acinetobacter baumannii, -1.44%; in the assay on Escherichia coli, 15.96%; in the assay with Klebsiella pneumoniae, 4.46%; with Candida albicans, 8.7%; with Cryptococcus neoformans it was -5.33%.

For the compound `O=C(C=C=Nc1ccccc1)C(=O)N=C=Cc1ccccc1`, the Inhibition with Staphylococcus aureus was determined as 7.34%; in the assay with Acinetobacter baumannii, 5.35%; in the assay with Escherichia coli, 5.03%; with Klebsiella pneumoniae, 25.39%; in the assay on Candida albicans, 6.53%; with Cryptococcus neoformans, 5.95%.

The values are drawn from ChEMBL document CHEMBL4296182, “CO-ADD screening of NIH NCI Diversity Set V”.
